{
  "source": "ChEMBL document CHEMBL4513216",
  "about": "“Probing the Open Global Health Chemical Diversity Library for Multistage-Active Starting Points for Next-Generation Antimalarials” (ACS Infect Dis, 2020)",
  "note": "The whole screen tested about 69,000 compounds, of which about 8,600 (12%) showed an effect of 50% or more. The sample as a whole holds a higher share of strong results than the screen did.",
  "data": [
    {"tested_on": "Plasmodium berghei", "test": "Screen against P. berghei liver stage (PbLuc), transformed with Luciferase, at 10uM", "assay_type": "functional, HepG2", "conditions": "tested at 10 uM", "units": {"INHIBITION": "%"}, "values": [
      {"smiles": "O=C(c1cccc(F)c1)N1CC[C@@H]2CN(c3ncccn3)CCO[C@@H]2C1", "INHIBITION": 48.6},
      {"smiles": "CC(C)(C)c1nccc(N2CCCCC2CCNS(C)(=O)=O)n1", "note": "(centres undefined)", "INHIBITION": -1.79},
      {"smiles": "Cc1cc(C)n(-c2ccc(C(C)NS(=O)(=O)CCCS(C)(=O)=O)cc2)n1", "note": "(centres undefined)", "INHIBITION": 47.4},
      {"smiles": "Cc1ncccc1NC(=O)[C@H]1C[C@@H]2CCN(Cc3nccs3)C[C@@H]2O1", "INHIBITION": 31.8},
      {"smiles": "CC(C)(C)C(=O)N1CCCC1c1cc(CO)[nH]n1", "note": "(centres undefined)", "INHIBITION": 3.585},
      {"smiles": "OC1(CNCCSc2ccccn2)CCCNC1", "note": "(centres undefined)", "INHIBITION": 38.3},
      {"smiles": "CN(C)CC(=O)N1CCC2(CC1)CN(c1ncccn1)CCO2", "INHIBITION": 83.5},
      {"smiles": "Cc1ccoc1C1=NNC(=CN2CCn3c(nnc3C(C)C)C2)O1", "INHIBITION": 15.3},
      {"smiles": "CC(=O)N1CCCC1C(=O)NCCOc1ccc(C(C)C)cc1", "note": "(centres undefined)", "INHIBITION": 29.4},
      {"smiles": "CCC[C@H]1CN(Cc2ccc3c(c2)OCCO3)C[C@@H]1NC(=O)COC", "INHIBITION": 37.6},
      {"smiles": "CCS(=O)(=O)NCc1nc(C)cc(N2CCCCC2)n1", "INHIBITION": 75.2},
      {"smiles": "O=C(Cc1c[nH]c2ncccc12)NCC(O)c1ccccc1F", "note": "(centres undefined)", "INHIBITION": 26.05},
      {"smiles": "CN(Cc1ccc(F)c(F)c1)Cc1cc2c(cc1Br)OCCO2", "INHIBITION": -30},
      {"smiles": "COc1ccc(-c2ccc(C(=O)N3CCOCC3CC(=O)O)o2)cc1", "note": "(centres undefined)", "INHIBITION": 1.71},
      {"smiles": "O=C(O)CNc1cc(-c2cc(C(=O)NC3CC3)ccn2)c2cc[nH]c2n1", "INHIBITION": -21.1},
      {"smiles": "CCNc1cc2c(nn1)CCN(C(=O)C1Cc3ccccc3O1)C2", "note": "(centres undefined)", "INHIBITION": 18.6},
      {"smiles": "Cc1ccc(C(=O)N2CCCC(Nc3ccc(F)cc3)C2)cc1", "note": "(centres undefined)", "INHIBITION": 36},
      {"smiles": "CN(C)CC1(O)CCCN(C(=O)Cn2nc3ccccc3n2)CC1", "note": "(centres undefined)", "INHIBITION": -21.8},
      {"smiles": "Cc1cc(NC(=O)c2ccc(F)cc2Cl)n(C)n1", "INHIBITION": -23.8},
      {"smiles": "CCn1nc(C)c2nc(C(C)C)nc(N3CCCC3)c21", "INHIBITION": 15.4},
      {"smiles": "CCCc1nnc(N(C)CC2CCN(CC(C)C)C2)o1", "note": "(centres undefined)", "INHIBITION": -62.4},
      {"smiles": "CCc1cc(N(C)Cc2ccno2)n2nc(C)c(C)c2n1", "INHIBITION": -2.73},
      {"smiles": "COCCC(=O)N1CCC2(CC1)CN(S(C)(=O)=O)Cc1ccccc1O2", "INHIBITION": -0.66},
      {"smiles": "COC(=O)C(C)NCc1ccc2[nH]c(C)c(C)c2c1", "note": "(centres undefined)", "INHIBITION": 46.4},
      {"smiles": "O=C(CN1CCN(c2ccc3nncn3n2)CC1)NC1CCCCC1", "INHIBITION": -4.16},
      {"smiles": "COCC(=O)N1CCC(c2n[nH]c3nccnc23)CC1", "INHIBITION": -22.6},
      {"smiles": "COc1cc(C)ccc1OCc1nc(C(=O)N2CCCO2)co1", "INHIBITION": 67.5},
      {"smiles": "O=C(c1cnccn1)N1CCCC2(CCN(Cc3ccsc3)CC2)C1", "INHIBITION": -67.6},
      {"smiles": "CC(=O)NCc1nnc2n1CCN(c1ncnc3c(C)csc13)CC2", "INHIBITION": 24.7},
      {"smiles": "O=c1c2c[nH]c(N3CCC(O)CC3)nc-2cn1Cc1cccc(F)c1", "INHIBITION": 11.8},
      {"smiles": "CC(C)COCC1CN(Cc2cnn(C)c2)Cc2ncn(C)c21", "note": "(centres undefined)", "INHIBITION": 28.3},
      {"smiles": "CN(C)C(=O)COC1COC2(CCN(c3cnccn3)CC2)C1", "note": "(centres undefined)", "INHIBITION": 21.6},
      {"smiles": "O=C(CSCC1CC1)N1CCCC2(CCC(=O)N(CC3CC3)C2)C1", "note": "(centres undefined)", "INHIBITION": 32.1},
      {"smiles": "Cc1c(C(=O)NCCCS(C)(=O)=O)cccc1-c1ccccn1", "INHIBITION": -12.1},
      {"smiles": "CC1N(CC2CC2)C(=O)COC12CCN(C(=O)c1cccs1)CC2", "note": "(centres undefined)", "INHIBITION": 74.8},
      {"smiles": "Cc1ccc(CN2CCc3ncc(CNS(C)(=O)=O)n3CC2)o1", "INHIBITION": 35.1},
      {"smiles": "O=S(=O)(c1cccnc1)N1CCN(CC(O)c2ccccc2)CC1", "note": "(centres undefined)", "INHIBITION": 83.4},
      {"smiles": "Cc1cnn(CC2CCCN2C(=O)c2cccnc2-n2cncn2)c1", "note": "(centres undefined)", "INHIBITION": 31.9},
      {"smiles": "CN(CC1(O)CCN(c2ccnc3ccncc23)CC1)C(=O)CCN", "INHIBITION": -5.78},
      {"smiles": "COC1CCN(C(=O)C2CCCC2)CC(=O)N(C)c2ccccc21", "note": "(centres undefined)", "INHIBITION": 33.6},
      {"smiles": "CCOC1COC2(CCN(c3ncc(C)cn3)CC2)C1", "note": "(centres undefined)", "INHIBITION": 10.6},
      {"smiles": "O=C(Cc1c[nH]c(=O)[nH]c1=O)N1CCCCC1CCc1cccc(O)c1", "note": "(centres undefined)", "INHIBITION": 57.6},
      {"smiles": "CN1CC[C@]2(CN(C(=O)[C@H]3CCCO3)C[C@H]2c2ccccc2)C1=O", "INHIBITION": 4.02},
      {"smiles": "CS(=O)(=O)NC1CCc2[nH]c(=O)ccc2C1", "note": "(centres undefined)", "INHIBITION": 30.5},
      {"smiles": "Cc1cc(N2CCC(Cc3ccncc3)C2)ncn1", "note": "(centres undefined)", "INHIBITION": -2.09},
      {"smiles": "COCCN(C)C(=O)Nc1ccc2c(ccn2CCOC)c1", "INHIBITION": 58.4},
      {"smiles": "CN1CCOC(C)(C(=O)N2CCSCC2)C1", "note": "(centres undefined)", "INHIBITION": 18.3},
      {"smiles": "O=C(c1ccc(-c2ccccc2)[nH]c1=O)N1CCN(C2CC2)CC1", "INHIBITION": 32.8},
      {"smiles": "CC(C)(C)c1nnc(CN2CCN(CC(O)c3ccccc3)CC2)o1", "note": "(centres undefined)", "INHIBITION": 58.2},
      {"smiles": "CC(C)c1noc(OCC(=O)N(C)C(C)C)n1", "INHIBITION": -13.6},
      {"smiles": "COc1cc(OC)cc(C2CC(=O)Nc3c2nc2n3CCCC2)c1", "note": "(centres undefined)", "INHIBITION": 1.19},
      {"smiles": "O=C(CCc1ccccn1)N1CCCC1", "INHIBITION": -8.11},
      {"smiles": "Cc1ccccc1CC(C)(C)NC(=O)CCOc1cccc(C(N)=O)c1", "INHIBITION": 69.7},
      {"smiles": "Cc1noc(C)c1C(=O)N1C[C@@H]2COC[C@]2(COc2ccccn2)C1", "INHIBITION": 18.5},
      {"smiles": "COCC1CN(CC2CC2)Cc2nn(C)cc21", "note": "(centres undefined)", "INHIBITION": 55.7},
      {"smiles": "c1ccc2c(Cc3nnc([C@H]4CCNC4)o3)c[nH]c2c1", "INHIBITION": 65.6},
      {"smiles": "O=C(Cc1ccccc1Cl)Nc1cc(N2CCCC2)ncn1", "INHIBITION": -12.1},
      {"smiles": "NCC1Cc2cc(Cl)cc(-c3cncc(C(=O)N4CCCCC4)n3)c2O1", "note": "(centres undefined)", "INHIBITION": 24.8},
      {"smiles": "CC(C)(C)C(=O)N1CCC(COCc2ccccc2)C1", "note": "(centres undefined)", "INHIBITION": 11.9},
      {"smiles": "CC(C)(C)CN[C@@H]1CO[C@H](CNC(=O)C2CCCC2)[C@H]1O", "INHIBITION": 51},
      {"smiles": "CC(=O)N1CCc2nnc(C3CCCCN3CC3CC3)n2CC1", "note": "(centres undefined)", "INHIBITION": 3.91},
      {"smiles": "O=C(NCC(O)(c1ccco1)C1CC1)c1c(F)cccc1Cl", "note": "(centres undefined)", "INHIBITION": 46.7},
      {"smiles": "CN1CCn2c(-c3ccccc3)cnc2C12CCN(CC1CC1)CC2", "INHIBITION": 29.8},
      {"smiles": "O=C(CSc1nncs1)N1CCN(Cc2ccc(Cl)s2)CC1", "INHIBITION": 2.37},
      {"smiles": "O=C(O)c1ccc(C2CCCN(C(=O)c3ccc[nH]3)C2)cc1", "note": "(centres undefined)", "INHIBITION": 36.8},
      {"smiles": "O=S(=O)(c1ccccc1)N1CCC2(CCCN2Cc2cccc(Cl)c2)C1", "note": "(centres undefined)", "INHIBITION": 61.8},
      {"smiles": "CNC(=O)Cc1noc(Cc2ccc3c(c2)CCCC3)n1", "INHIBITION": 15.9},
      {"smiles": "CN(Cc1ccc(Cl)s1)C(=O)c1ccccc1OCC(N)=O", "INHIBITION": -93.8},
      {"smiles": "CS(=O)(=O)N1CCO[C@@H]2CN(C(=O)N3CCCC3)CC[C@@H]2C1", "INHIBITION": 43.9}
    ]}
  ]
}
